Reference: PubChem BioAssay (NCI)
The panel holds about 83,000 compounds, 20% with a hit somewhere; the sample as a whole holds those more often.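 Values shown are percent growth following 48 h exposure of cells in 96-well plates to a single concentration of compound; below 10 was considered active.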 A number with no mark means an inactive call. Calls of active or inactive are those of the source.

tested on: SR leukemia; test: NCI-60 one-dose screen, 48 h (100 = growth as untreated, 0 = no growth, -100 = all killed); conditions: 10 µM unless noted

Question: Which growth does the source give for `C=C(C)[C@@H]1CC[C@]2(C(=O)N3CCN(C)CC3)CC[C@]3(C)[C@H](CC[C@@H]4[C@@]5(C)CC(=C/c6ccncc6)/C(=N/O)C(C)(C)[C@@H]5CC[C@]43C)[C@@H]12` here?
Answer: 3.4% (active)

Question: How did the growth turn out when `Fc1ccc2[nH]cc(-c3nonc3-c3c[nH]c4ccc(Br)cc34)c2c1` was run?
Answer: 15.2%

Question: Which growth does the source give for `O=C1c2c(c3c4ccc(Br)cc4oc3c3[nH]c4ccccc4c23)C(=O)N1O` here?
Answer: 8.52% (active)

Question: `NC(=O)CCC(C(=O)O)N1C(=O)c2ccc(O)cc2C1=O` (configuration not stated) was tested. Which growth did it give?
Answer: 139%

Question: With `COc1ccc2nc(NC(=O)CSc3nnc4n3S(=O)(=O)c3ccccc3N4C)sc2c1` as the compound, how does the growth read?
Answer: 65.1%

Question: With `C=C(C)[C@@H]1CC[C@]2(C(=O)NCC#CCN3CCN(C)CC3)CC[C@]3(C)[C@H](CC[C@@H]4[C@@](C)(CCC#N)[C@H](C(=C)C)CC[C@]43C)[C@@H]12` as the compound, how does the growth read?
Answer: -12.1% (active)

Question: With `Cc1nnc(-n2c(O)cc(=O)n(-c3ccccc3)c2=S)nc1/C=C/c1ccc(N(C)C)cc1` as the compound, how does the growth read?
Answer: 36.2%

Question: `C/C(=N\NC(=O)c1ccccc1O)c1cccc(/C(C)=N/NC(=O)c2ccccc2O)n1` was tested. Which growth did it give?
Answer: 16.6%

Question: Which growth does the source give for `O=C1c2cc(Cl)ccc2S(=O)(=O)c2c(NCCCNCCO)nc3ccccc3c21` here?
Answer: -9.98% (active)

Question: `Cc1cc2c(O)c(-c3cc(Cl)ccc3Cl)c3sc(=O)oc3c2cc1C` was tested. Which growth did it give?
Answer: 54.3%

Question: For `O=C(Nc1ccc(NC(=O)c2cc(=O)[nH]c3ccccc23)cc1)Nc1cccc(C(F)(F)F)c1`, which growth is on record?
Answer: 61.1%

Question: For `c1ccc(C2=NN[C@H](c3cn(-c4ccccc4)nc3-c3ccccc3)C2)cc1`, which growth is on record?
Answer: 90.9%

Question: `O=C(CCCCC1CCSS1)Nc1ncnc2n[nH]c(-c3ccc(Oc4ccccc4)cc3)c12` (configuration not stated) was tested. Which growth did it give?
Answer: 32.9%

Question: `COc1cc(OC)cc(C2=C3CC[C@@H]4[C@H](CC[C@]5(C)C(=O)CC[C@@H]45)C3=CC3C(O)c4cccnc4N4C(=O)COC234)c1` (some centres not stated) was tested. Which growth did it give?
Answer: 82.3%

Question: Which growth does the source give for `Cc1cnc(C(=O)NNc2nc3sc4c(c3c(=O)n2C)C(C)CCC4)cn1` (configuration not stated) here?
Answer: 12.2%

Question: With `C=C(CNCCc1ccc(O)cc1)[C@@H]1CC[C@]2(CO)CC[C@]3(C)[C@H](CC[C@@H]4[C@@]5(C)CCC(NCCO)C(C)(C)[C@@H]5CC[C@]43C)[C@@H]12` (some centres not stated) as the compound, how does the growth read?
Answer: -42.3% (active)

Question: For `COc1ccc(/C=N/C2=C(C#N)C(c3cccc(Cl)c3)c3c(ccc4ccccc34)O2)cc1` (configuration not stated), which growth is on record?
Answer: 17.7%

Question: With `CCc1ccc(Oc2cn[nH]c2-c2ccc(OCCc3ccc(F)cc3)cc2O)cc1` as the compound, how does the growth read?
Answer: 101%

Question: `O=C(/C=C/c1cn(-c2ccccc2)nc1-c1ccc([N+](=O)[O-])cc1)c1ccc(Cl)cc1` was tested. Which growth did it give?
Answer: -22.6% (active)

Question: `CO[C@H]1/C=C(/C)CCC[C@H](C)[C@H](O)[C@@H](C)C(=O)C(C)(C)[C@@H](O)CC(=O)O[C@@H]1/C(C)=C/c1csc(C)n1` was tested. Which growth did it give?
Answer: 19.6%

Question: `Clc1ccc(CNc2c3ccccc3nc3ccccc23)cc1` was tested. Which growth did it give?
Answer: 2.32% (active)

Question: For `CCCCN[C@H]1CC[C@@]2(C)[C@@H](CC[C@@]3(C)[C@H]2[C@H](O)C[C@H]2/C(=C(\CCC=C(C)C)C(=O)OC)[C@@H](OC(C)=O)C[C@@]23C)[C@@H]1C`, which growth is on record?
Answer: 74.5%

Question: Which growth does the source give for `N#Cc1c(NC(=O)c2ccccc2)sc2c1CCC(=O)C2` here?
Answer: 7.72% (active)

Question: Which growth does the source give for `O=[N+]([O-])c1ccc(N/N=C(/C(=N/Nc2ccc([N+](=O)[O-])cc2)c2ccccc2)c2ccccc2)cc1` here?
Answer: 65.8%

Question: For `Oc1c(Cl)cc(Cl)c2ccc(Cn3cc(-c4cc(C(F)(F)F)cc(C(F)(F)F)c4)nn3)nc12`, which growth is on record?
Answer: -14% (active)

Question: For `COc1cc(-c2cc(-c3ccc(N(C)C)cc3)nc(N3CCC(O)CC3)c2C#N)cc(OC)c1OC`, which growth is on record?
Answer: 13.4%

Question: For `Cc1nn(-c2ccccc2)c(Oc2ccccn2)c1-c1nc2ccccc2s1`, which growth is on record?
Answer: 33.9%
